This is one part of a sample in which hits are shown more often than they occur.
HEK293 cAMP cs: parental HEK293 cAMP activation (counter-screen); parental HEK293 CNG cAMP sensor, membrane potential fluorescence; Potency, µM (top dose mostly 57.1 µM), inactives show top-dose activation, most hits filed as activators; AID 938; 2.5% of 73,000 active; also: % of control where 0% means no effect; nearly all actives have a fitted effect of over 55% in size
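Parental HEK 293 cells stably expressing a modified CNG channel (no TSHR) report cAMP rise as membrane depolarization. Membrane potential dye with 100 uM RO 20-1724 was loaded for 60 min at room temperature, then compound added for 30 min; fluorescence read at 590 nm.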
Peg3 imprint: genomic imprint erasure induction; 0.02% of 110,000 active; AID 1948; Potency, µM (top dose mostly 60.7 µM), inactives show top-dose activity change, positive = activation, actives largely listed as activators; mouse ES Peg3-LacZ reporter, beta-gal luminescence, 40 h
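Each well holds 300 Peg3LacZ-Neo (maternal) female ES cells incubated 40 h at 37C, 5% CO2. LacZ is measured by BetaGlo luminescence, with AC50 and maximum efficacy derived from dose-response curves.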
TSHR agonist: TSH receptor (human) agonism | Potency, µM (top dose mostly 57.1 µM), for inactives: at the top dose activation, hits mostly activators | HEK293-CNG-TSHR cells (CNG channel as cAMP sensor), membrane potential dye, cAMP | AID 926 | 0.48% of 73,000 active; active = well fitted activation curve with a large enough effect in the main read-out, with a control signal flat, not every such curve was filed as active; inconclusive = small, poorly fitted or top-dose-only effect, or a change in a side signal; inactive = no such curve, though single readings can be large or run the other way; % of control where 0% means no effect;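 also: the control signal comes from parental cells without the receptor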
Target sequence (P16473 whole entry, looked up): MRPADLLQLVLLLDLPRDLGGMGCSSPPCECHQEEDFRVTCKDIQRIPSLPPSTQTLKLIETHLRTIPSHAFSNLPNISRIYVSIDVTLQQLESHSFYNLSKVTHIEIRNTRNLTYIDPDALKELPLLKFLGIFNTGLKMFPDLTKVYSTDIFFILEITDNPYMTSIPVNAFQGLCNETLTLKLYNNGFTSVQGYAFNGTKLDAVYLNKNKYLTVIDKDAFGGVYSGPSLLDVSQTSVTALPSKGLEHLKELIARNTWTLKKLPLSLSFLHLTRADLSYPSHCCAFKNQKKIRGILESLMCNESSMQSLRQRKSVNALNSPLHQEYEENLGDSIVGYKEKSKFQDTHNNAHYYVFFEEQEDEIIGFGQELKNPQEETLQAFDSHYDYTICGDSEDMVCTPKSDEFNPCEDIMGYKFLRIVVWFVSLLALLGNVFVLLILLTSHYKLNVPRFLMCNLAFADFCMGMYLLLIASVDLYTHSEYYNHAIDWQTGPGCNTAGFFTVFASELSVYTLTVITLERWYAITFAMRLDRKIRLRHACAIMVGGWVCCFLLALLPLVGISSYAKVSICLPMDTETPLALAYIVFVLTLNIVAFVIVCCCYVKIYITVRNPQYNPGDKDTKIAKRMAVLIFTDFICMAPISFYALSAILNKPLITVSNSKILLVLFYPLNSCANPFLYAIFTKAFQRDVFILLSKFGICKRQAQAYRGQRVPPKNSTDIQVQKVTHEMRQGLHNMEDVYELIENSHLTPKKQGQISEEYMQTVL
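cAMP rise detected as CNG-channel membrane depolarization by fluorescent dye (emission 590 nm), 30 min after compound, following 60 min dye loading containing 100 uM RO 20-1724 at room temperature. Cells: TSHR/CNG HEK 293, with parental CNG HEK 293 as control.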
Active calls of the source: *; ? = inconclusive; · = no result shown; [ ] = remark or other dose. Unless noted, calls follow the shape of the dose curve; as a rule, active = well fitted activation curve with a large enough effect; inconclusive = small, poorly fitted or top-dose-only effect; inactive = no such curve, though single readings can be large or run the other way. Potency is read from the fitted curve at half-maximal effect.

SMILES	HEK293 cAMP cs	Peg3 imprint	TSHR agonist
CC1(C)OC(C(O)(c2cc(F)c(F)c(F)c2)c2cc(F)c(F)c(F)c2)C(C(O)(c2cc(F)c(F)c(F)c2)c2cc(F)c(F)c(F)c2)O1 (centres undefined)	5.6%[11.4 µM]	·	9.6%[11.4 µM]
CCCCC(=O)Nc1nnc(S(=O)(=O)N(CC)c2cc(C)cc(C)c2)s1	·	-14.1%[10.9 µM]	·
Cc1ccc(-c2cc(C(=O)N3CCOCC3)c3ccccc3n2)cc1	6.2%	-4.0%	25.1µM*
CCCn1c2ccccc2c2nnc(SCC(=O)Nc3cccc(C(C)=O)c3)nc21	·	3.2%[10.9 µM]	·
Cc1oc(-c2ccc(Cl)cc2)cc1-c1nn2c(-c3ccoc3C)nnc2s1	31.6µM*	6.9%	?
COc1cccc(CNC2CCCC2)c1	7.1%	-1.3%	5.0%
Cc1nc2cnc(N(C)C)nc2n(Cc2cccs2)c1=O	6.0%	·	8.1%
Cc1ccc(SCCNS(=O)(=O)c2ccc(F)cc2)cc1	18.2%[11.4 µM]	-5.8%	1µM*
CC(=O)c1cc(-c2ccccc2)n(CC(=O)NCc2ccccc2C)c1C	·	-4.1%[10.9 µM]	·
C=Cc1ccc(CN2C(=O)N(c3ccc(C)c(C)c3)S(=O)(=O)c3ccccc32)cc1	·	-15.1%[10.9 µM]	·
COc1ccc(CNC(=O)CSc2n[nH]c(-c3ccc(OC)cc3)n2)cc1	·	-5.6%[10.9 µM]	·
C1CCC(N=C(NC23CC4CC(CC(C4)C2)C3)N2CCOCC2)CC1	25.1µM*	-7.5%	?
CC(C)c1noc(-c2ccccc2OCC(=O)Nc2cccc([N+](=O)[O-])c2)n1	·	-15.4%[10.9 µM]	·
CC1=C(C(=O)OCc2ccccc2)C(C2CCCCC2)NC(=O)N1CCCCCC(=O)O (centres undefined)	?	-13.0%	?
c1cc(C(c2nnnn2C2CCCC2)N2CCOCC2)ccn1 (centres undefined)	7.3%	·	-9.2%
N#CC1=C(N)C(C#N)(C#N)[C@H](c2ccncc2)[C@H]2CC3(CC=C12)OCCO3	0.9%	-16.5%	2.8%
O=C(Nc1ccc(N2CCOCC2)c(Cl)c1)C1CCCCC1	25.1µM*	-12.3%	?
CCOC(=O)C1=C(c2ccccc2)NC(=O)NC1c1ccc(OCC#N)c(OC)c1 (centres undefined)	22.4%	-7.2%	4.6%
COC(=O)[C@@]1(Cc2ccc(F)cc2)[C@H]2c3cc(C(=O)N(C)C)n(Cc4nc5ccccc5[nH]4)c3C[C@H]2CN1C(=O)c1ccccc1	4.3%[0.457 µM]	-11.4%	4.7%
N#CCCn1c(=O)c(-c2ccccc2)nc2cnc(N3CCOCC3)nc21	12.3%	-17.3%	5.5%
CCc1nnc(NC(=O)CSc2nnc(COc3ccccc3)n2-c2ccc(C)cc2)s1	?	6.2%	?
O=C(CSc1nnc(COc2ccccc2)n1Cc1ccco1)c1ccc(F)cc1	15.8µM*	-22.0%	?
COC(=O)[C@@]1(Cc2ccccc2)[C@H]2c3cc(C(=O)N(C)C)n(CCO)c3C[C@H]2CN1C(=O)c1ccccc1	18.9%	-1.2%	4.3%
O=S(=O)(c1ccc(NC2CCCc3ccccc32)nc1)N1CCOCC1 (centres undefined)	19.7%	-10.1%	7.2%
Cc1ccc(NC(=O)c2oc3c(c2C)-c2[nH]ncc2CC3)c(Cl)c1	·	-22.1%[10.9 µM]	·
SMILES	HEK293 cAMP cs	Peg3 imprint	TSHR agonist
CCCCC/C=C\C/C=C\C/C=C\C/C=C\CCCC(=O)OC(CO)CO	·	-7.7%	·
O=C(CSc1nnc2scc(-c3ccccc3)n12)NCc1ccco1	1.4%	-6.7%	3.4%
CCCCOc1ccc(S(=O)(=O)n2c(C)nc3ccccc32)cc1	3.16µM*	-14.9%	?
CCc1ccc(-n2c(Cc3ccccc3)nnc2SCc2nc(-c3cccs3)no2)cc1	·	18.7%[10.9 µM]	·
CC(C)c1ccc(NC(=O)CS(=O)(=O)c2cccc3nsnc23)cc1	·	-5.4%[10.9 µM]	·
COc1cccc(/C=N/n2c(C)nc3ccccc32)c1OC	15.8µM*	-5.0%	?
Clc1ccc(CSc2nnc(-c3ccccn3)n2Cc2ccco2)c(Cl)c1	2.7%	-13.9%	10.2%
CO[C@@H]1/C=C\O[C@]2(C)Oc3c(C)c(O)c4c(O)c(c(CN5CCN(C)CC5)c(O)c4c3C2=O)NC(=O)/C(C)=C\C=C[C@@H](C)[C@@H](O)[C@H](C)[C@@H](O)C(C)[C@H](OC(C)=O)[C@@H]1C (some centres undefined)	·	-1.5%[10.9 µM]	·
CC1=C(C(=O)Nc2ccccc2)C(c2ccc3c(c2)OCO3)C2=C(CCCC2=O)N1 (centres undefined)	15.8µM*	5.8%	?
CN(C)Cc1ccccc1-c1ccc2ncnc(NCc3cccs3)c2c1	13.7%	-19.3%	11.7%
CNc1nc(-c2ccccc2CN(C)C)nc2ccccc12	?	-16.4%	?
COc1ccc(-n2c(=O)c(CCc3ccccc3)nc3cnc(N4CCOCC4)nc32)cc1	-4.4%	6.4%	-4.8%
Cc1ccc(NC(=O)c2cnc3sc(N4CCOCC4)nn3c2=O)cc1N(C)C	·	-10.4%[10.9 µM]	·
CCN(C(=O)Cn1c(SCC(=O)Nc2ccc(OC)cc2)nc2ccccc21)c1cccc(C)c1	·	8.8%[10.9 µM]	·
c1ccc(CN(Cc2ccco2)C(c2ccncc2)c2nnnn2C2CCCC2)cc1 (centres undefined)	10µM*	-4.5%	?
O=C(Nc1cccc2ccccc12)c1ccc(Br)o1	?	-5.8%	?
CCOC(=O)C1=C(CN(CC)Cc2ccccc2)NC(=O)NC1c1ccc(Cl)cc1 (centres undefined)	·	-12.2%[10.9 µM]	·
CCOc1ccc(-c2nnc3sc(COc4ccc(Cl)cc4)nn23)cc1	25.1µM*	18.1%	?
COCCn1c(=O)c(C)nc2cnc(Oc3ccccc3)nc21	19.0%	-3.8%	7.9%
Cc1cccc(CNc2ncnc3ccc(-c4ccoc4)cc23)c1	31.6µM*	-22.6%	?
Cc1cccc(C)c1NC(=O)c1sc(-n2nc(C)c(Cc3ccc4c(c3)OCO4)c2C)nc1C	·	-10.7%[10.9 µM]	·
O=C(c1cccc(F)c1)N1CCC2(CCCN(c3cccc(-c4ccccc4)c3)C2)CC1	1.26µM*	·	?
COC(=O)C1=C(C)NC(C)=C(C(=O)OC)C1c1ccc(N(C)C)cc1	4.7%	-8.2%	20µM*
Cc1ccc(C)c(-n2c(SCC(=O)Nc3nonc3C)nnc2-c2ccoc2C)c1	25.1µM*	-4.3%	?
CN1CCN(Cc2c(O)ccc3occ(C(=O)c4ccccc4)c23)CC1	23.9%	-6.5%	14.0%
SMILES	HEK293 cAMP cs	Peg3 imprint	TSHR agonist
COc1ccc(-c2oc3ccccc3c(=O)c2O)cc1OC	·	-37.8%	·
Cc1nc2ccccc2c(=O)n1/N=C/c1c(O)ccc2oc3c(c12)CCCC3	15.8µM*	-11.6%	?
Cc1occc1C(=O)N1CCN(S(C)(=O)=O)CC1	8.9%	-3.5%	-0.4%
O=C(O)c1ccc(-c2ccccc2Cl)o1	10.2%	-35.5%	9.7%
CO[C@@H]1COC(=O)[C@H]2CCCN2C(=O)C/C=C\[C@@H](C)[C@H](OC)COC(=O)[C@H]2CCCN2C(=O)C/C=C\[C@H]1C	6.0%[11.4 µM]	·	11.6%[11.4 µM]
O=C(NCc1ccc2c(c1)OCO2)c1ccc(COc2cccc(Cl)c2)o1	20µM*	-28.0%	?
O=C(c1ccccc1Cl)N(Cc1ccco1)c1ccccn1	·	-19.8%[10.9 µM]	·
FC(F)(F)c1cc(CO[C@H]2CCCN[C@H]2c2ccccc2)cc(C(F)(F)F)c1	20µM*	-31.0%	?
O=c1c2ccccc2nnn1CSc1nnc(COc2ccc(Cl)cc2)n1Cc1ccco1	27.3%	-14.2%	·
Cc1noc(C)c1-c1ccc2ncnc(N3CCOCC3)c2c1	3.0%	-0.6%	1.4%
O=C1c2ccccc2C(Nc2ccc(F)c(Cl)c2)N1c1ccccn1 (centres undefined)	13.1%	-18.3%	20µM*
CCOC(=O)c1c(NC(=O)Cc2cccs2)sc(C)c1C	25.1µM*	-15.4%	?

Source: PubChem
